# Measured values as given in PubChem BioAssay (NCATS).
# Inconclusive results are not listed. Active and inactive are the calls of the source. Calls follow the shape of the dose curve; as a rule, active = well fitted curve in the direction sought with a large enough effect; inconclusive = small, poorly fitted or top-dose-only effect, or another doubt; inactive = no such curve, though single readings can be large; an effect the other way counts as inactive or inconclusive.
# Experiments:
# [1] = Quantitative High-Throughput drug screen in 47 multiple myeloma cell lines against the NCATS MIPE library collection: ARP1_JJKsccF8 cell viability assay (AID 1918928; also: nearly all actives have a fitted effect of over 40% in size)
# Summary of the method: (§1)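 ATP readout (CellTiter-Glo), 48 h drug incubation, 37 °C/5% CO2, 500 cells per well; normalisation to DMSO (100%) and media-only (0%) controls.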
# [2] = Quantitative High-Throughput drug screen in 47 multiple myeloma cell lines against the NCATS MIPE library collection: Karpas620_DSMZ cell viability assay (AID 1918959); also: nearly all actives have a fitted effect of over 30% in size
# Summary of the method: (§2)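 Viability readout: CellTiter-Glo luminescence following 5 min room-temperature incubation with reagent. Prior exposure: 48 h, 37C, humidified 5% CO2, 500 cells per well.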
# [3] = Quantitative High-Throughput drug screen in 47 multiple myeloma cell lines against the NCATS MIPE library collection: Karpas417_ECACC cell viability assay (AID 1918961); details: Karpas417 myeloma viability, CellTiter-Glo ATP luminescence, 48 h; viability (% of DMSO): at 45.8 µM (top of the series)
# Summary of the method: (§3)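 Approved and investigational drugs from MIPE 4.0 were added by pin tool to 500 cells per well. After 48 hours at 37C, ATP-based CellTiter-Glo luminescence indicated remaining viability.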
# [4] = Quantitative High-Throughput drug screen in 47 multiple myeloma cell lines against the NCATS MIPE library collection: JIM3_ECACC cell viability assay (AID 1918963; also: nearly all actives have a fitted effect of over 35% in size)
# Summary of the method: as §2
# [5] = Quantitative High-Throughput drug screen in 47 multiple myeloma cell lines against the NCATS MIPE library collection: JIM1_ECACC cell viability assay (AID 1918964)
# Summary of the method: (§4)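 Luminescent ATP measurement with CellTiter-Glo gives viability, scaled between DMSO-only wells (100%) and media-only wells (0%). Cells, 500 per well, faced library compounds for 48 hours at 37C.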
# [6] = Quantitative High-Throughput drug screen in 47 multiple myeloma cell lines against the NCATS MIPE library collection: INA6_PLB cell viability assay (AID 1918965; also: nearly all actives have a fitted effect of over 55% in size)
# Summary of the method: as §3
# [7] = Quantitative High-Throughput drug screen in 47 multiple myeloma cell lines against the NCATS MIPE library collection: JJN3_DSMZ cell viability assay (AID 1918966; also: nearly all actives have a fitted effect of over 50% in size)
# Summary of the method: as §4
# [8] = Quantitative High-Throughput drug screen in 47 multiple myeloma cell lines against the NCATS MIPE library collection: H1112_PLB cell viability assay (AID 1918967; also: nearly all actives have a fitted effect of over 30% in size)
# Summary of the method: as §4
# [9] = Quantitative High-Throughput drug screen in 47 multiple myeloma cell lines against the NCATS MIPE library collection: Karpas25_ECACC cell viability assay (AID 1918968; also: nearly all actives have a fitted effect of over 35% in size)
# Summary of the method: as §4
# [10] = Quantitative High-Throughput drug screen in 47 multiple myeloma cell lines against the NCATS MIPE library collection: KMS12PE_JCRB cell viability assay (AID 1918972); also: nearly all actives have a fitted effect of over 30% in size
# Summary of the method: as §3
# [11] = Quantitative High-Throughput drug screen in 47 multiple myeloma cell lines against the NCATS MIPE library collection: KMS20_JCRB cell viability assay (AID 1918973); also: nearly all actives have a fitted effect of over 45% in size
# Summary of the method: as §4
# [12] = Quantitative High-Throughput drug screen in 47 multiple myeloma cell lines against the NCATS MIPE library collection: KMS21BM_JCRB cell viability assay (AID 1918974); details: ATP luminescence, 48 h; viability: at 45.8 µM (top of the series)
# Summary of the method: as §4
# [13] = Quantitative High-Throughput drug screen in 47 multiple myeloma cell lines against the NCATS MIPE library collection: KMS26_JCRB cell viability assay (AID 1918975); also: nearly all actives have a fitted effect of over 45% in size
# Summary of the method: (§5)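 Steps: seed 500 cells per well; pin-transfer MIPE 4.0 library; incubate 48 h at 37C, 5% CO2, humidified; add CellTiter-Glo, 5 min room temperature; read luminescence.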
# [14] = Quantitative High-Throughput drug screen in 47 multiple myeloma cell lines against the NCATS MIPE library collection: MMM1_PLB cell viability assay (AID 1918976); also: nearly all actives have a fitted effect of over 35% in size
# Summary of the method: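 MIPE 4.0 approved/investigational drugs; 500 cells/well; 48 h 37 °C humidified 5% CO2; CTG luminescence readout; DMSO = 100%, media = 0% viability.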
# [15] = Quantitative High-Throughput drug screen in 47 multiple myeloma cell lines against the NCATS MIPE library collection: ARD_JJKsccE7 cell viability assay (AID 1918929)
# Summary of the method: as §4
# [16] = Quantitative High-Throughput drug screen in 47 multiple myeloma cell lines against the NCATS MIPE library collection: KMS27_JCRB cell viability assay (AID 1918970); also: nearly all actives have a fitted effect of over 30% in size
# Summary of the method: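 ATP-based viability (CellTiter-Glo luminescence) is measured in cells treated 48 h with approved and investigational drugs at 37 °C. Controls are DMSO-only wells for full viability and media-only wells for none.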
# [17] = Quantitative High-Throughput drug screen in 47 multiple myeloma cell lines against the NCATS MIPE library collection: KMM1_JCRB cell viability assay (AID 1918960); also: nearly all actives have a fitted effect of over 30% in size
# Summary of the method: as §1
# [18] = Quantitative High-Throughput drug screen in 47 multiple myeloma cell lines against the NCATS MIPE library collection: KHM11_PLB cell viability assay (AID 1918962); also: nearly all actives have a fitted effect of over 35% in size
# Summary of the method: as §2
# [19] = Quantitative High-Throughput drug screen in 47 multiple myeloma cell lines against the NCATS MIPE library collection: AMO1_DSMZ cell viability assay (AID 1918927; also: nearly all actives have a fitted effect of over 30% in size)
# Summary of the method: as §4
# [20] = Quantitative High-Throughput drug screen in 47 multiple myeloma cell lines against the NCATS MIPE library collection: KMS12BM_JCRB cell viability assay (AID 1918971); also: nearly all actives have a fitted effect of over 35% in size
# Summary of the method: as §5
# Potency is read from the fitted curve at half-maximal effect.
smiles,measurement,setting,value
C[C@@H]1O[C@@H](O[C@@H]2C=C3CC[C@@H]4[C@@H](CC[C@]5(C)[C@H](c6ccc(=O)oc6)CC[C@@]45O)[C@@]3(C)CC2)[C@H](O)[C@H](O)[C@H]1O,Potency,[1],0.0209 µM (active)
same,Potency,[2],0.0209 µM (active)
same,Potency,[3],0.0148 µM (active)
same,Potency,[4],0.0296 µM (active)
same,Potency,[5],0.0132 µM (active)
same,Potency,[6],0.0264 µM (active)
same,Potency,[7],0.0469 µM (active)
same,Potency,[8],0.0418 µM (active)
same,Potency,[9],0.0235 µM (active)
same,Potency,[10],0.0074 µM (active)
same,Potency,[11],0.0187 µM (active)
same,Potency,[12],0.0264 µM (active)
same,Potency,[13],0.0418 µM (active)
same,Potency,[14],0.0264 µM (active)
CC(=O)Nc1ccc(OC[C@](C)(O)C(=O)Nc2ccc([N+](=O)[O-])c(C(F)(F)F)c2)cc1,Potency,[15],inactive
same,Potency,[2],inactive
same,Potency,[4],inactive
same,Potency,[8],inactive
same,Potency,[13],inactive
Clc1ccccc1C(c1ccccc1)(c1ccccc1)n1cccn1,Potency,[2],inactive
same,Potency,[4],inactive
same,Potency,[5],inactive
same,Potency,[6],inactive
same,Potency,[8],inactive
same,Potency,[16],inactive
same,Potency,[10],inactive
same,Potency,[11],inactive
C#C[C@]1(O)C=C[C@@H]2[C@@H]3CCC4=CC(=O)CC[C@@H]4[C@H]3CC[C@@]21CC,Potency,[1],inactive
same,Potency,[2],inactive
same,Potency,[4],inactive
same,Potency,[8],inactive
same,Potency,[9],inactive
same,Potency,[11],inactive
same,Potency,[13],inactive
Cc1c(C(=O)c2cccc3ccccc23)c2cccc3c2n1[C@H](CN1CCOCC1)CO3,Potency,[1],26.4 µM (active)
same,Potency,[2],8.33 µM (active)
same,Potency,[17],5.26 µM (active)
same,Potency,[6],23.5 µM (active)
same,Potency,[7],16.6 µM (active)
same,Potency,[8],23.5 µM (active)
same,Potency,[9],14.8 µM (active)
same,Potency,[10],7.43 µM (active)
same,Potency,[11],18.7 µM (active)
same,Potency,[13],23.5 µM (active)
same,Potency,[14],23.5 µM (active)
COCC1(CO)C(=O)C2CCN1CC2 (stereo not drawn),Potency,[1],1.48 µM (active)
same,Potency,[15],20.9 µM (active)
same,Potency,[2],23.5 µM (active)
same,Potency,[17],20.9 µM (active)
same,Potency,[3],3.72 µM (active)
same,Potency,[18],7.43 µM (active)
same,Potency,[5],6.62 µM (active)
same,Potency,[6],2.96 µM (active)
same,Potency,[7],0.59 µM (active)
same,Potency,[8],20.9 µM (active)
same,Potency,[10],9.35 µM (active)
same,Potency,[11],0.296 µM (active)
same,Potency,[12],4.18 µM (active)
same,Potency,[13],0.662 µM (active)
same,Potency,[14],5.26 µM (active)
C[C@H]([C@H](O)CCC(C)(C)O)[C@H]1CC[C@@]2(O)C3=CC(=O)[C@@H]4C[C@@H](O)[C@@H](O)C[C@]4(C)[C@@H]3CC[C@]12C,Potency,[2],inactive
same,Potency,[17],inactive
same,Potency,[4],inactive
same,Potency,[6],inactive
same,Potency,[8],inactive
same,Potency,[9],inactive
same,Potency,[16],inactive
same,Potency,[10],inactive
same,Potency,[13],inactive
same,Potency,[14],14.8 µM (active)
C=C[C@@H]1CN2CCC1C[C@@H]2[C@@H](O)c1ccnc2ccccc12 (stereo partly drawn),Potency,[19],5.9 µM (active)
same,Potency,[2],5.26 µM (active)
same,Potency,[6],23.5 µM (active)
same,Potency,[9],8.33 µM (active)
same,Potency,[16],5.26 µM (active)
same,Potency,[10],7.43 µM (active)
same,Potency,[14],18.7 µM (active)
COc1ccc(CC2NCCc3cc(OC)c(OC)cc32)cc1OC (stereo not drawn),Potency,[2],inactive
same,Potency,[17],inactive
same,Potency,[3],inactive
same,Potency,[4],inactive
same,Potency,[8],inactive
same,Potency,[20],inactive
same,Potency,[10],inactive
same,Potency,[13],inactive
CCCN1CCO[C@@H]2c3cc(O)ccc3OC[C@@H]21,Potency,[1],inactive
same,Potency,[15],inactive
same,Potency,[2],inactive
same,Potency,[17],inactive
same,Potency,[4],inactive
same,Potency,[8],inactive
same,Potency,[9],inactive
same,Potency,[10],inactive
same,Potency,[14],16.6 µM (active)
CC(=O)O[C@@]12CO[C@H]1C[C@H](O)[C@@]1(C)C(=O)[C@H](O)C3=C(C)[C@@H](O)C[C@@](O)([C@@H](OC(=O)c4ccccc4)[C@@H]21)C3(C)C,Potency,[1],2.64 µM (active)
same,Potency,[15],2.09 µM (active)
same,Potency,[17],1.18 µM (active)
same,Potency,[6],1.48 µM (active)
same,Potency,[20],1.48 µM (active)
same,Potency,[13],inactive
Cc1c(N)nc([C@H](CC(N)=O)NC[C@@H](N)C(N)=O)nc1C(=O)N[C@H](C(=O)N[C@@H](C)[C@H](O)[C@@H](C)C(=O)N[C@@H](C(=O)NCCc1nc(-c2nc(C(=O)NCCC[S+](C)C)cs2)cs1)[C@@H](C)O)C(O[C@H]1O[C@H](CO)[C@H](O)[C@@H](O)[C@@H]1O[C@H]1O[C@H](CO)[C@@H](O)[C@H](OC(N)=O)[C@H]1O)c1cnc[nH]1 (stereo partly drawn),Potency,[19],0.296 µM (active)
same,Potency,[17],0.418 µM (active)
same,Potency,[8],5.9 µM (active)
same,Potency,[11],0.935 µM (active)
CC=C(C)C(=O)O[C@H]1C(C)=C2[C@@H]3OC(=O)[C@@](C)(O)[C@@]3(O)[C@@H](OC(=O)CCC)C[C@](C)(OC(C)=O)[C@@H]2[C@@H]1OC(=O)CCCCCCC,Potency,[1],0.0296 µM (active)
same,Potency,[2],inactive
same,Potency,[4],0.264 µM (active)
same,Potency,[6],0.0935 µM (active)
same,Potency,[7],0.0469 µM (active)
same,Potency,[8],0.526 µM (active)
same,Potency,[16],inactive
same,Potency,[13],0.0296 µM (active)
same,Potency,[14],0.0235 µM (active)
CC(=CCCC1=CCC(C2=CC(=O)OC2O)OC1O)CCC1=C(C)CCCC1(C)C (stereo not drawn),Potency,[1],inactive
same,Potency,[2],inactive
same,Potency,[4],inactive
same,Potency,[5],inactive
same,Potency,[6],inactive
same,Potency,[8],inactive
same,Potency,[10],inactive
same,Potency,[13],inactive
CC=C(C)C(=O)N[C@@H](c1ccccc1)[C@@H](O)C(=O)O[C@H]1C[C@@]2(O)[C@@H](OC(=O)c3ccccc3)[C@@H]3[C@]4(OC(C)=O)CO[C@@H]4C[C@H](O)[C@@]3(C)C(=O)[C@H](OC(C)=O)C(=C1C)C2(C)C,Potency,[1],inactive
same,Potency,[4],inactive
same,Potency,[6],inactive
same,Potency,[9],inactive
same,Potency,[20],inactive
same,Potency,[11],inactive
same,Potency,[13],inactive
O=c1[nH]c2ccccc2n1C1CCN(Cc2ccc(-c3[nH]c4cc5ncnc5cc4nc3-c3ccccc3)cc2)CC1,Potency,[1],14.8 µM (active)
same,Potency,[15],18.7 µM (active)
same,Potency,[3],1.48 µM (active)
same,Potency,[4],5.9 µM (active)
same,Potency,[5],4.69 µM (active)
same,Potency,[6],1.48 µM (active)
same,Potency,[7],29.6 µM (active)
same,Potency,[8],0.833 µM (active)
same,Potency,[16],18.7 µM (active)
same,Potency,[20],20.9 µM (active)
same,Potency,[10],10.5 µM (active)
same,Potency,[11],2.35 µM (active)
same,Potency,[12],16.6 µM (active)
same,Potency,[13],23.5 µM (active)
same,Potency,[14],14.8 µM (active)
